Experiments:
[1] = biological target: Tyrosine-protein kinase Lck (Homo sapiens) (UniProt P06239); settings: at 10 µM
[2] = biological target: Tyrosine-protein kinase Lck (Homo sapiens) (UniProt P06239); settings: at 1 µM
[3] = biological target: Tyrosine-protein kinase Lck (Homo sapiens) (UniProt P06239); settings: at 10 µM; remark: listed apart in the source
[4] = biological target: Tyrosine-protein kinase Lyn (Homo sapiens) (UniProt P07948); settings: at 1 µM
[5] = biological target: Tyrosine-protein kinase Lyn (Homo sapiens) (UniProt P07948); settings: at 10 µM
[6] = biological target: Mitogen-activated protein kinase 1 (Homo sapiens) (UniProt P28482); settings: at 1 µM
[7] = biological target: Mitogen-activated protein kinase 1 (Homo sapiens) (UniProt P28482); settings: at 10 µM
[8] = biological target: MAP kinase-activated protein kinase 2 (Homo sapiens) (UniProt P49137); settings: at 1 µM
[9] = biological target: Mitogen-activated protein kinase 3 (Homo sapiens) (UniProt P27361); settings: at 1 µM
[10] = biological target: Mitogen-activated protein kinase 3 (Homo sapiens) (UniProt P27361); settings: at 10 µM

MAP kinase-activated protein kinase 2 (Homo sapiens), sequence (P49137 whole entry, looked up): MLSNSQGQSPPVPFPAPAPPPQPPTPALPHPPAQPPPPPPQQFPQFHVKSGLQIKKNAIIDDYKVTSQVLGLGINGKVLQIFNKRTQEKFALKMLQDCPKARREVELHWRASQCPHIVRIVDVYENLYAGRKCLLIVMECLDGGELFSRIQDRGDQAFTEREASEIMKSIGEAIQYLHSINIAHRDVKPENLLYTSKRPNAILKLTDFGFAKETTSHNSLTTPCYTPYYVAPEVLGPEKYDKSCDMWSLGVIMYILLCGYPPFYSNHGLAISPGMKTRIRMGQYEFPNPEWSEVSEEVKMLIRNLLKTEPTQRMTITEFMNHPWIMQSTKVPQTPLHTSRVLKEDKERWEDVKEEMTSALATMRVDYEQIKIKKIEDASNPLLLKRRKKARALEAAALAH
Mitogen-activated protein kinase 1 (Homo sapiens), sequence (P28482 whole entry): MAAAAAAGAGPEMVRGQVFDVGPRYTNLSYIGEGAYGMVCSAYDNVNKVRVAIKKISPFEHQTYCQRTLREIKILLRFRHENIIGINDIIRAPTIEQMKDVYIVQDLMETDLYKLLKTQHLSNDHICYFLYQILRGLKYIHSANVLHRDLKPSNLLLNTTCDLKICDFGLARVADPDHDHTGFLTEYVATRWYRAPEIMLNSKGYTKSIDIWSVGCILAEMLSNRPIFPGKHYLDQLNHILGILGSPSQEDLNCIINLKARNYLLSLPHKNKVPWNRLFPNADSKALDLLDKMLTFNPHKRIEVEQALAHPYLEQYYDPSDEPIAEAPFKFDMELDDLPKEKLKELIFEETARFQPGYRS
Tyrosine-protein kinase Lyn (Homo sapiens), sequence (P07948 2-512 limits assumed): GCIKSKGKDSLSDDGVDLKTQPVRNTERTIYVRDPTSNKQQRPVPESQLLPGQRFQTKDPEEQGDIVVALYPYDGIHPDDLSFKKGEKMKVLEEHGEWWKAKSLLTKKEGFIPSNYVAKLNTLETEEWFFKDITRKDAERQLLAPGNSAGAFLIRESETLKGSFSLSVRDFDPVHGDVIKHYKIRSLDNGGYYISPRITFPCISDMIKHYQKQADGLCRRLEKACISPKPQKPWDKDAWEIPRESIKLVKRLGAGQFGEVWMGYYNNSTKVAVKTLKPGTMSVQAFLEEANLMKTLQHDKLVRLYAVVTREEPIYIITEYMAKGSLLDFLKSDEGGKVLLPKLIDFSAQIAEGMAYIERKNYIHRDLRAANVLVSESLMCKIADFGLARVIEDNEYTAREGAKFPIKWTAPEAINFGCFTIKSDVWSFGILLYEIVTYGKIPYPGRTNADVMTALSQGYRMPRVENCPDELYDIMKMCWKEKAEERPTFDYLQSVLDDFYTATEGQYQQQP
Mitogen-activated protein kinase 3 (Homo sapiens), sequence (P27361 whole entry): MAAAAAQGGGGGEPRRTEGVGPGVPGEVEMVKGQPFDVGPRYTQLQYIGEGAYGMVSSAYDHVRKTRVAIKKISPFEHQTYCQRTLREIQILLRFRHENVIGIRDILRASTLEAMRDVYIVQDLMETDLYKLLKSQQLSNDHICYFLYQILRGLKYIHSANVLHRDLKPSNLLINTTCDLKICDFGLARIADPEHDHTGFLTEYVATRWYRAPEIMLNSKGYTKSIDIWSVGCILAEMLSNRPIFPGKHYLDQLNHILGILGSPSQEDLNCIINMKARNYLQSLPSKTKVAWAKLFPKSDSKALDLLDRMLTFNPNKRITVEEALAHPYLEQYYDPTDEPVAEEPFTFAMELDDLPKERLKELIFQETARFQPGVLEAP
Tyrosine-protein kinase Lck (Homo sapiens), sequence (P06239 2-509 limits assumed): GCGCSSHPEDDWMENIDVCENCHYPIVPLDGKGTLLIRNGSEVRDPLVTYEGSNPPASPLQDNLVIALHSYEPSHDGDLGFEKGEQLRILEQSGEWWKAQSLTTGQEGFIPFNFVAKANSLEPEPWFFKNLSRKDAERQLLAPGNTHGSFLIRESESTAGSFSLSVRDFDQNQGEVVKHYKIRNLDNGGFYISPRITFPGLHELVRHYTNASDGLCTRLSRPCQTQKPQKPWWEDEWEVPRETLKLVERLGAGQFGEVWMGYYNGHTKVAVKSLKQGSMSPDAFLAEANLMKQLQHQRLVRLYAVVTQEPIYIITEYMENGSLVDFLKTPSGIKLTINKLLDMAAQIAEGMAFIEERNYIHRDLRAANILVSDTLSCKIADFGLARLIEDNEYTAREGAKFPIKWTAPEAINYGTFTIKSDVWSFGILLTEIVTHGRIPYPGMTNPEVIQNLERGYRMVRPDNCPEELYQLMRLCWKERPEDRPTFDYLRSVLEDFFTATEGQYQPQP

Row | SMILES | residual activity [1] | residual activity [2] | residual activity [3] | residual activity [4] | residual activity [5] | residual activity [6] | residual activity [7] | residual activity [8] | residual activity [9] | residual activity [10]
1 | CCCCc1c(-c2ccc(OC)cc2)[nH]c2nccnc12 | 63% | 63% | 82% | 37% | 11% | 117% | 105% | 89% | – | –
2 | COc1cc2nccc(Oc3ccc(NC(=S)NC(=O)c4ccccc4C)cc3)c2cc1OC | -1% | 0% | 0% | 0% | 0% | 93% | 87% | 73% | 83% | 82%
3 | O=c1cc(N2CCOCC2)oc2c1ccc1ccccc12 | 101% | 89% | 88% | 103% | 90% | 103% | 106% | 100% | 101% | 80%
4 | CC(C)(C)n1nc(Cc2cccc3ccccc23)c2c(N)ncnc21 | 6% | 44% | 12% | 10% | 1% | 81% | 41% | – | 78% | 51%
5 | O=C1C(Cl)=C(N2C(=O)CCC2=O)C(=O)c2ccccc21 | 99% | – | 93% | 87% | 84% | – | – | 69% | 102% | 91%
6 | CC(C)c1nn(-c2c(Cl)cccc2Cl)c2nc(Cc3ccc(OCCO)cc3)[nH]c(=O)c12 | 85% | – | 88% | 81% | 36% | – | 89% | 80% | 94% | 73%
7 | COc1ccc2c(c1)c(C1=C(c3c[nH]c4ccccc34)C(=O)NC1=O)cn2CCCN(C)C | 25% | 65% | 27% | 63% | 13% | 114% | – | – | 104% | 82%
8 | COc1ccc(COc2ccc(Cc3cnc(N)nc3N)cc2OC)cc1 | 77% | – | – | – | – | – | – | – | 100% | 76%
9 | O=C1NC(=O)C(c2c[nH]c3ccccc23)=C1c1c[nH]c2ccccc12 | 37% | – | 41% | 82% | 32% | – | – | 98% | – | 61%
10 | Nc1ncnc2[nH]nc(Nc3ccc(F)cc3)c12 | 14% | 31% | 19% | 19% | 3% | 101% | 67% | 75% | 90% | 43%
11 | CCCC(=O)Oc1ccc2[nH]c(C(=O)c3cc4ccccc4[nH]3)cc2c1 | 73% | 80% | 76% | 61% | 31% | 100% | 104% | 75% | 77% | 80%
12 | CCCCc1c(-c2ccc(O)cc2)[nH]c2nccnc12 | 50% | 63% | 59% | – | – | – | – | 98% | 96% | 73%
13 | O=C1NC(=O)C(c2cn(CCCn3ccnc3)c3ccccc23)=C1Nc1ccccc1 | 65% | – | 66% | – | 39% | 104% | 110% | 100% | – | 70%
14 | O=c1cc(N2CCNCC2)oc2c(-c3ccccc3)cccc12 | 85% | 92% | 88% | – | 71% | 101% | – | 94% | 86% | 87%
15 | c1ccc(-c2cnc(Nc3ccc(OCCN4CCCC4)cc3)s2)cc1 | 19% | 36% | 5% | 29% | 4% | – | – | – | – | –
16 | O=C(O)/C=C/c1cc(Br)c(Br)c(Br)c1Br | 95% | – | 80% | 70% | 63% | – | – | 93% | 106% | 104%
17 | O=C1Nc2ccc(Cl)cc2/C1=C/c1cc(Cl)c(O)c(Cl)c1 | 53% | 74% | 51% | 81% | 23% | – | – | 67% | 76% | 70%
18 | O=C(c1cc2cc(O)ccc2[nH]1)c1cc2cc(O)ccc2[nH]1 | 2% | 22% | 7% | 6% | -1% | – | – | 64% | 82% | 64%
19 | O=C(NC(NC(=S)Nc1ccc(F)c([N+](=O)[O-])c1)C(Cl)(Cl)Cl)C(c1ccccc1)c1ccccc1 (stereo unspecified) | 55% | 86% | 74% | 89% | 66% | – | – | 90% | 82% | 82%

Row | SMILES | residual activity [1] | residual activity [2] | residual activity [3] | residual activity [4] | residual activity [5] | residual activity [6] | residual activity [7] | residual activity [8] | residual activity [9] | residual activity [10]
20 | O=C(c1ccccc1)c1ccc(N2CCOCC2)cc1O | 94% | 96% | 78% | 85% | 72% | – | – | 73% | 90% | 89%
21 | COc1ccc(-c2cnc3c(-c4ccsc4)cnn3c2)cc1 | 123% | 93% | 91% | 98% | 95% | – | – | 91% | 84% | 91%
22 | COc1cc2nccc(Oc3ccc(NC(=O)Nc4cc(C)on4)c(Cl)c3)c2cc1OC | 1% | -2% | 1% | -1% | 2% | 103% | 104% | – | – | –
23 | Nc1ncnc2c1c(-c1ccc(Oc3ccccc3)cc1)cn2C1CCCC1 | -1% | -3% | 2% | 0% | 1% | 106% | 93% | 82% | 76% | 66%
24 | CSc1nc(-c2ccc(F)cc2)c(-c2ccnc(NC(C)c3ccccc3)c2)[nH]1 (stereo unspecified) | 62% | – | 37% | 52% | 29% | – | – | 79% | – | –
25 | COc1ccc(CNC(=O)Nc2ncc([N+](=O)[O-])s2)cc1 | 37% | 6% | 9% | – | – | 120% | 101% | – | – | –
26 | CCN(CC)CCNC(=O)c1c(C)[nH]c(/C=C2\C(=O)Nc3ccc(Cl)cc32)c1C | 2% | 6% | -1% | 2% | 3% | – | – | – | – | 115%
27 | COc1cc2ncnc(Nc3cccc(Cl)c3)c2cc1OC | 12% | 49% | 15% | 10% | 1% | 101% | 80% | 108% | – | 65%
28 | O=C(CCCc1ccc(-c2ccccc2F)cc1)Nc1ccc(O)cc1 | 58% | 99% | 88% | 97% | 85% | 106% | 92% | 95% | 100% | 88%
29 | Nc1nc(Nc2ccc(S(N)(=O)=O)cc2)nn1C(=O)c1c(F)cccc1F | 29% | 66% | 18% | 40% | 11% | – | – | – | 102% | –
30 | NCCNc1ncc(C(N)=O)c(Nc2cccc(C(F)(F)F)c2)n1 | 37% | 82% | 29% | 27% | 3% | – | 43% | – | 72% | 40%
31 | O=C1Nc2ccccc2/C1=C\c1c(Cl)[nH]c2ccccc12 | 48% | – | 55% | – | 62% | 121% | – | – | – | –
32 | O=C1NC(=O)c2c1c1c3ccccc3[nH]c1n1cncc21 | 49% | 72% | 47% | 57% | 19% | – | 98% | 79% | 86% | 90%
33 | O=S(=O)(c1cccc2cnccc12)N1CCCNCC1 | – | – | – | 83% | – | – | 80% | – | – | –
34 | O=c1cc(N2CCOCC2)oc2c(-c3ccccc3)cccc12 | – | – | – | – | 74% | – | – | – | 78% | 73%
35 | O=C1Cc2c([nH]c3ccc([N+](=O)[O-])cc23)-c2ccccc2N1 | – | 76% | 45% | 6% | 5% | 109% | – | 69% | – | –
36 | O=C(Nc1nc2ccccc2n1CCN1CCOCC1)c1cccc([N+](=O)[O-])c1 | – | – | – | – | 87% | – | – | – | – | –
37 | O=C1Cc2c([nH]c3ccc(Br)cc23)-c2ccccc2N1 | – | – | – | 10% | 1% | – | – | – | – | –
38 | Cn1sc(=O)n(Cc2ccccc2)c1=O | – | – | – | 82% | 92% | 95% | 92% | 72% | 83% | 92%

Row | SMILES | residual activity [1] | residual activity [2] | residual activity [3] | residual activity [4] | residual activity [5] | residual activity [6] | residual activity [7] | residual activity [8] | residual activity [9] | residual activity [10]
39 | N#C/C(=C\c1ccc(O)c(O)c1)C(=O)NCc1ccccc1 | – | – | – | – | 70% | – | – | 85% | 77% | 65%
40 | CCN1/C(=C/C(C)=O)Sc2ccc(OC)cc21 | – | – | – | 49% | 37% | – | – | – | – | –
41 | NC(=O)c1cccc(-c2cc(Nc3ccc(OC(F)(F)F)cc3)ncn2)c1 | – | 92% | 91% | 97% | 82% | – | – | – | – | –
42 | CN(C)S(=O)(=O)c1ccc2c(c1)/C(=C/c1cc3c([nH]1)CCCC3)C(=O)N2 | – | – | – | 3% | 0% | – | – | 81% | – | 88%
43 | CC(C)N(CCC(=O)c1ccc2ccccc2c1)Cc1ccccc1 | 77% | – | – | – | – | – | – | – | 85% | 76%
44 | O=S(=O)(NCCNC/C=C/c1ccc(Br)cc1)c1cccc2cnccc12 | – | – | – | – | 49% | – | – | – | – | 70%
45 | NC(=O)Nc1sc(-c2ccc(F)cc2)cc1C(N)=O | – | – | – | 16% | 1% | 108% | 67% | 92% | 80% | –
46 | CCOc1nc(NC(=O)Cc2cc(OC)ccc2OC)cc(N)c1C#N | – | – | – | 69% | 59% | – | – | – | – | –
47 | Oc1cccc(-c2nc(N3CCOCC3)c3oc4ncccc4c3n2)c1 | – | – | – | 99% | 57% | 122% | 119% | 81% | 83% | 87%
48 | O=C1NC(=O)C(c2cn(CCCO)c3ncccc23)=C1c1cnccn1 | – | – | – | 78% | 70% | – | – | 93% | – | –
49 | CN([C@@H](Cc1ccc(OS(=O)(=O)c2cccc3cnccc23)cc1)C(=O)N1CCN(c2ccccc2)CC1)S(=O)(=O)c1cccc2cnccc12 | – | 113% | – | 78% | 59% | – | – | – | – | –
50 | Nc1n[nH]c2nc3ccccc3nc12 | – | – | – | 75% | 67% | 123% | – | – | – | –
51 | Fc1ccc(-c2nc3n(c2-c2ccncc2)CCS3)cc1 | – | – | 75% | 98% | 74% | – | – | – | 138% | 92%
52 | Nc1nccc(-c2c(-c3ccc(F)cc3)ncn2C2CCNCC2)n1 | – | – | – | 50% | 6% | – | – | – | – | 35%
53 | COc1cc2c(cc1OC)-c1n[nH]c(Nc3cccc(F)c3)c1C2 | – | – | – | 6% | 6% | 103% | 103% | 75% | – | 76%
54 | O=C(Nc1ccc(Cl)cc1)c1ccccc1NCc1ccncc1 | – | – | – | 30% | 2% | – | – | – | 77% | 80%
55 | NC(=O)c1ccc(-c2nc(-c3ccc4c(c3)OCCO4)c(-c3ccccn3)[nH]2)cc1 | – | – | – | 83% | – | – | – | – | 96% | –
56 | CCOC(=O)c1c(C)[nH]c(/C=C2\C(=O)Nc3ccccc32)c1C | – | – | – | 50% | 26% | 100% | 96% | – | 81% | 91%
